Measured values reported in PubChem BioAssay (Tox21).
Where “and” joins values, the source holds several entries; their conditions need not be identical. Equal values may be shown once. Records with an inconclusive call do not appear. A call without a number means that no potency is given here. Calls of active or inactive are those of the source. Unless noted, calls come from the whole dose curve; as a rule, active = well fitted curve in the direction sought with a large enough effect in the repeat runs; inconclusive = weak or mixed curves; inactive = no such curve, though single readings can be large; an effect the other way counts as inactive or inconclusive.

Columns and labels:
[1] = A CellTox Green Cytotoxicity Assay to monitor cytotoxicity in HepG2 cells - 0 hour (AID 1224882); note: nearly all actives have a fitted effect of over 35% in size
Procedure, shortened: (§1)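 HepG2, 600 cells/well premixed w/ CellTox Green; 5 h settle, 37 C/5% CO2; pintool cpd add (DMSO); 37 C, 40 h; fluorescence read at 0, 8, 16, 24, 32, 40 h.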

[2] = A CellTox Green Cytotoxicity Assay to monitor cytotoxicity in HepG2 cells - 32 hour (AID 1224883); note: nearly all actives have a fitted effect of over 50% in size; note: potency is the fitted concentration of half-maximal effect
Procedure, shortened: as §1

[3] = A CellTox Green Cytotoxicity Assay to monitor cytotoxicity in HEK293 cells - 8 hour (AID 1224884); note: nearly all actives have a fitted effect of over 35% in size; note: potency is the fitted concentration of half-maximal effect
Procedure, shortened: (§2)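 Read-out: fluorescence of a cell-impermeant cyanine dye staining DNA of dead cells, proportional to cytotoxicity. HEK293, 600 cells/well with reagent, compound (23 nL DMSO) added after 5 h; reads at 0, 8, 16, 24, 32, 40 h.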

[4] = A CellTox Green Cytotoxicity Assay to monitor cytotoxicity in HEK293 cells - 16 hour (AID 1224888); note: nearly all actives have a fitted effect of over 35% in size; note: potency is the fitted concentration of half-maximal effect
Procedure, shortened: as §2

[5] = qHTS RealTime-Glo MT Cell Viability Assay in HepG2 cells - 0 hour (AID 1224889); note: nearly all actives have a fitted effect of over 50% in size; note: potency is the fitted concentration of half-maximal effect
Procedure, shortened: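 Cells + NanoLuc/prosubstrate dispensed (600 cells/well) → 5 h at 37 C/5% CO2 → compounds in DMSO transferred → 40 h incubation at 37 C, luminescence read at 0, 8, 16, 24, 32, 40 h.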

[6] = A CellTox Green Cytotoxicity Assay to monitor cytotoxicity in HepG2 cells - 8 hour (AID 1224890); note: nearly all actives have a fitted effect of over 45% in size; note: potency is the fitted concentration of half-maximal effect
Procedure, shortened: as §1

[7] = qHTS assay to identify small molecule antagonists of the estrogen receptor alpha (ER-alpha) signaling pathway using the BG1 cell line in the presence of 0.1 nM 17-beta-estradiol - cell viability counter screen (AID 1259241); note: nearly all actives have a fitted effect of over 40% in size; note: potency is the fitted concentration of half-maximal effect
Procedure, shortened: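 Estradiol-stimulated (0.1 nM) VM7Luc4E2 cells exposed to compounds 22 hr; viability measured by fluorescence of cleaved CellTiter-Fluor substrate after 30 min.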

[8] = qHTS assay to identify small molecule antagonists of the androgen receptor (AR) signaling pathway using the MDA cell line in the presence of 0.5 nM R1881 - cell viability counter screen (AID 1259242); note: nearly all actives have a fitted effect of over 45% in size
Procedure, shortened: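 Live-cell protease fluorescence, CellTiter-Fluor, 30 min at 37C. Cells: MDA-kb2, 3,000/well, preincubated 5 hr. Compounds plus 0.5 nM R1881 final, 16 hr, 37C, 0% CO2.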

[9] = target: Estrogen receptor (Homo sapiens) (UniProt P03372); assay: qHTS assay to identify small molecule antagonists of the estrogen receptor alpha (ER-alpha) signaling pathway using the BG1 cell line in the presence of 0.1 nM 17-beta-estradiol (AID 1259244); note: nearly all actives have a fitted effect of over 50% in size; note: potency is the fitted concentration of half-maximal effect
Estrogen receptor (Homo sapiens), sequence (P03372 whole entry, looked up): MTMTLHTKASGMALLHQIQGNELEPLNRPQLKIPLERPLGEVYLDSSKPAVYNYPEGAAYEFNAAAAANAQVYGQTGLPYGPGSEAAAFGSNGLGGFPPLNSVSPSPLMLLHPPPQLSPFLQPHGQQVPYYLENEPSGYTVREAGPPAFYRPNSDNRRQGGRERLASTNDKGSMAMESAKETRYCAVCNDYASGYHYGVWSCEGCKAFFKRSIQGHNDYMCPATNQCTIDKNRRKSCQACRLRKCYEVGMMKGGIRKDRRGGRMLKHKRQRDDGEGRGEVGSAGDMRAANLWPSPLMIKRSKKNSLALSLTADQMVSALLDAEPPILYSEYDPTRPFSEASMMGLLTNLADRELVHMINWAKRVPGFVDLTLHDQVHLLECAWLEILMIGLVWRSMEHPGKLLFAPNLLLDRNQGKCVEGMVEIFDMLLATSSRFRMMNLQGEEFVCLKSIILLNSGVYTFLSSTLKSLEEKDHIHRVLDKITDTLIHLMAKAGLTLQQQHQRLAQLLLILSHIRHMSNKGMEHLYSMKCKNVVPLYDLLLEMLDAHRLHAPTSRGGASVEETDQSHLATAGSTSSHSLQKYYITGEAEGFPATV
Procedure, shortened: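 Luminescence after ONE-Glo (30 min, room temperature) measured ERE-luciferase activity in VM7Luc4E2 cells treated 22 h with compound and 0.1 nM final 17beta-estradiol as stimulator.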

[10] = qHTS assay to identify small molecule HDAC inhibitors (AID 1259364); note: potency is the fitted concentration of half-maximal effect;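 note: wild-type HCT-116 cells with endogenous class I/II HDAC activity; nearly all actives have a fitted effect of over 45% in size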
Procedure, shortened: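 HCT-116 (wild type), 1,500 cells/well, overnight; compound 2 hr 37C 5% CO2; HDAC-Glo I/II reagent 30 min RT; luminescence readout.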

[11] = qHTS assay to identify small molecule HDAC inhibitors - cell viability counter screen (AID 1259365); note: series mostly up to about 92 µM; nearly all actives have a fitted effect of over 50% in size
Procedure, shortened: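 After overnight seeding at 1,500 cells per well, wild-type HCT-116 cultures took up compounds in DMSO for 2hr at 37 C. Viable cell content came from luminescence with CellTiter-Glo.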

[12] = qHTS assay to identify small molecule antagonists of the sonic hedgehog signaling (Shh) pathway - cell viability counter screen (AID 1259367); note: nearly all actives have a fitted effect of over 55% in size; note: potency is the fitted concentration of half-maximal effect
Procedure, shortened: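 Viability was read by CellTiter-Fluor fluorescence in the same wells, reagent added 23 hr into compound treatment and incubated 1 hr at 37C. The 3T3 Gli1-Luc reporter cells (2,000/well) received conditioned medium after compound and ran 24 hr.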

[13] = qHTS assay to identify small molecule agonists of the sonic hedgehog signaling (Shh) pathway (AID 1259368; calls by dose curve;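 note: NIH/3T3-derived 3T3Gli1-Luc cells carrying a stable Gli1-driven firefly luciferase reporter; series mostly up to about 92 µM; nearly all actives have a fitted effect of over 15% in size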)
Procedure, shortened: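 Read-out: firefly luciferase luminescence from a Gli1 response element reporter stably integrated in NIH/3T3-derived 3T3Gli1-Luc cells, measured 30 min at room temperature after reagent addition. Compound exposure lasted 24 hr at 37 C, 5% CO2.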

[14] = qHTS RealTime-Glo MT Cell Viability Assay in HEK293 cells - 8 hour (AID 1224887); note: nearly all actives have a fitted effect of over 50% in size; note: potency is the fitted concentration of half-maximal effect
Procedure, shortened: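 Luminescence readout at each listed time point; HEK293, 600 cells/well, RealTime-Glo MT reagent added with cells; compounds pinned (23 nL in DMSO) after 5 h at 37 C; continuous culture at 37 C.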

[15] = qHTS assay to identify small molecule agonists of the sonic hedgehog signaling (Shh) pathway - cell viability counter screen (AID 1259366); note: nearly all actives have a fitted effect of over 50% in size; note: potency is the fitted concentration of half-maximal effect
Procedure, shortened: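 Same-well cytotoxicity read. Gli1-Luc reporter 3T3 cells; compounds 24hr, 37C/5% CO2; CellTiter-Fluor fluorescence.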

[16] = qHTS assay to identify small molecule antagonists of the sonic hedgehog signaling (Shh) pathway (AID 1259369; calls by dose curve; note: nearly all actives have a fitted effect of over 45% in size; note: potency is the fitted concentration of half-maximal effect)
Procedure, shortened: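 Luminescence readout: firefly Luc under Gli1 response element in 3T3Gli1-Luc cells (NIH/3T3 clone). Antagonist mode, stimulation by conditioned medium; compound exposure 24hr at 37 C, 5% CO2.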

[17] = qHTS assay to identify small molecule phospholipidosis (PLD) inducers (AID 1259344; active = well fitted curve in the direction sought with a large enough effect; an effect the other way counts as inactive or inconclusive; note: potency is the fitted concentration of half-maximal effect)
Procedure, shortened: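 Phospholipid accumulation was scored by imaging: fixed, Hoechst-counterstained HepG2 cells stained with LipidTOX Red after 24 h compound exposure at 37 C. Read-outs were pit count and pit intensity per well or per cell, with amiodarone and DMSO controls.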

[18] = qHTS RealTime-Glo MT Cell Viability Assay in HEK293 cells - 24 hour (AID 1224886)
Procedure, shortened: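 Tox21 10K qHTS, HEK293, 600 cells/well, RealTime-Glo reagent co-dispensed with cells; 5 h preincubation, compound by pintool, 37 C, luminescence at 0–40 h.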

[19] = target: Androgen receptor (Homo sapiens) (UniProt P10275); assay: qHTS assay to identify small molecule antagonists of the androgen receptor (AR) signaling pathway using the MDA cell line in the presence of 0.5 nM R1881 (AID 1259243)
Androgen receptor (Homo sapiens), sequence (P10275 whole entry, looked up): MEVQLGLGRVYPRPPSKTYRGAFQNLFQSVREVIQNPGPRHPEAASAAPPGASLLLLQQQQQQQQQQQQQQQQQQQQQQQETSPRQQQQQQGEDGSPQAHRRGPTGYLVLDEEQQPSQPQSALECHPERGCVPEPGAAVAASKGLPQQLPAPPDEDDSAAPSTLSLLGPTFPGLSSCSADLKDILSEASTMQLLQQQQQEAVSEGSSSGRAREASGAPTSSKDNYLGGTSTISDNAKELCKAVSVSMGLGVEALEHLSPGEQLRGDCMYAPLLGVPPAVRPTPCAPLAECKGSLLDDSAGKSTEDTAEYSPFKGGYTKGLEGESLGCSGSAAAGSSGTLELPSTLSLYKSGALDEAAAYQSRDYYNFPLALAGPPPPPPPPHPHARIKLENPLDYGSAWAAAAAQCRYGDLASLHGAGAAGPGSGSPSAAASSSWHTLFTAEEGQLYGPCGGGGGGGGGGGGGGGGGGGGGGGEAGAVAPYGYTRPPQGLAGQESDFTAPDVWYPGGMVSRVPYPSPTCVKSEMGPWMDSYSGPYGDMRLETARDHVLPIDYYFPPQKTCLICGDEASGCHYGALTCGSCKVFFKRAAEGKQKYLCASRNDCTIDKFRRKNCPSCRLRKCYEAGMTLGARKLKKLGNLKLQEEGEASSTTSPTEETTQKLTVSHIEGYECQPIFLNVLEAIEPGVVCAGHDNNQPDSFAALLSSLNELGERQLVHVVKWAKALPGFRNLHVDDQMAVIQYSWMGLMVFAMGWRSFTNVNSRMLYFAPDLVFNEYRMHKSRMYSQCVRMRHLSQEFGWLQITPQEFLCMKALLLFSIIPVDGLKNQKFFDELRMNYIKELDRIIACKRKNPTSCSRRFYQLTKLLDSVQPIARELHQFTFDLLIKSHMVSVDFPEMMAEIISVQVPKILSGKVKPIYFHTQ
Procedure, shortened: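 MDA-kb2, MMTV-luc (AR/GR elements); 3,000 cells/well; cpd + 0.5 nM R1881 final; 16 hr 37C, 0% CO2; ONE-Glo 30 min RT; luminescence.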

SMILES	Potency [1]	Potency [2]	Potency [3]	Potency [4]	Potency [5]	Potency [6]	Potency [7]	Potency [8]	Potency [9]	Potency [10]	Potency [11]	Potency [12]	Potency [13]	Potency [14]	Potency [15]	Potency [16]	Potency [17]	Potency [18]	Potency [19]
CCOC(=O)c1nc(C(Cl)(Cl)Cl)n(-c2ccc(Cl)cc2Cl)n1	inactive	inactive	inactive	inactive	inactive	inactive	inactive	inactive	inactive	inactive	inactive	61.1 µM (active)	inactive	–	–	–	–	–	–
O=c1cccccc1O	inactive	inactive	inactive	inactive	inactive	inactive	inactive	inactive	inactive	inactive	inactive	62.3 µM (active)	inactive	inactive	55.5 µM (active)	24.8 µM (active)	–	–	–
Nc1c2ccccc2nc2ccccc12	inactive	12.1 µM (active) and 10.7 µM (active)	inactive	inactive	–	inactive	inactive	inactive	inactive	inactive	inactive	inactive	inactive	–	–	inactive	inactive	–	–
CC[C@@]1(O)C(=O)OCc2c1cc1n(c2=O)Cc2c-1nc1ccccc1c2/C=N/OC(C)(C)C	inactive	1.07 µM (active)	inactive	–	–	inactive	inactive	inactive	0.188 µM (active)	inactive	inactive	inactive	–	–	–	0.0668 µM (active)	–	0.0239 µM (active)	0.133 µM (active)
CN1CCC(Nc2ncc3ncnc(Nc4ccc(F)c(Cl)c4)c3n2)CC1	inactive	26.8 µM (active)	inactive	inactive	inactive	inactive	inactive	inactive	–	inactive	inactive	–	inactive	–	29.8 µM (active)	6.68 µM (active)	11.2 µM (active)	9.52 µM (active)	–
N/C(=N\N=C\c1ccc(Cl)cc1)N/N=C/c1ccc(Cl)cc1	inactive	23.9 µM (active)	23.9 µM (active)	23.9 µM (active)	–	21.3 µM (active)	inactive	inactive	inactive	inactive	–	inactive	–	–	–	–	inactive	–	–
Cc1cc(=O)oc2cc(N(C)C)ccc12	inactive	inactive	inactive	inactive	inactive	inactive	–	–	–	inactive	inactive	–	inactive	inactive	–	inactive	–	–	–
O=C1CCCc2c1cc1ccc3cccc4ccc2c1c34	inactive	inactive	inactive	–	–	inactive	inactive	inactive	inactive	inactive	–	inactive	inactive	–	–	inactive	–	8.82 µM (active)	9.81 µM (active)
[Cl][Au]([Cl])[Cl]	inactive	11 µM (active)	inactive	49 µM (active)	–	–	68.6 µM (active)	–	–	inactive	inactive	4.86 µM (active)	inactive	–	3.86 µM (active)	–	–	3.89 µM (active)	–
CCCCCCOC(=O)c1ccc(O)cc1	inactive	43.7 µM (active) and 7.76 µM (active)	inactive	–	inactive	inactive	inactive	inactive	inactive	24.4 µM (active) and 27.3 µM (active)	inactive	–	–	43.7 µM (active) and 24.5 µM (active)	–	–	–	–	–
C[C@@H]1C[C@H]2[C@@H]3CCC4=CC(=O)C=C[C@]4(C)[C@@]3(Cl)[C@@H](O)C[C@]2(C)[C@@]1(OC(=O)c1ccco1)C(=O)CCl	inactive	inactive	inactive	–	inactive	inactive	inactive	inactive	–	inactive	inactive	–	inactive	inactive	–	–	inactive	–	–
CCOC(=O)O[C@]1(C(=O)OCCl)CC[C@H]2[C@@H]3CCC4=CC(=O)C=C[C@]4(C)[C@H]3[C@@H](O)C[C@@]21C	inactive	inactive	inactive	inactive	3.38 µM (active)	inactive	inactive	–	–	inactive	inactive	inactive	inactive	inactive	inactive	–	inactive	–	–
On1ccccc1=S	inactive	0.385 µM (active)	inactive	inactive	inactive	inactive	9.59 µM (active)	–	–	12.1 µM (active)	inactive	3.03 µM (active)	inactive	–	–	–	–	3.85 µM (active)	–
CCOc1ccc2nc3cc(N)ccc3c(N)c2c1	inactive	16.9 µM (active)	inactive	–	inactive	inactive	–	inactive	inactive	inactive	inactive	–	inactive	inactive	–	–	inactive	–	–
CSc1ccc2c(c1)C(N1CCN(C)CC1)Cc1ccccc1S2 (centres undefined)	inactive	23.9 µM (active)	inactive	inactive	–	–	inactive	–	inactive	inactive	inactive	–	inactive	inactive	–	15 µM (active)	–	–	–
CN(C)[C@@H]1C(=O)C(C(N)=O)=C(O)[C@@]2(O)C(=O)C3=C(O)c4c(O)ccc(Cl)c4[C@@H](O)[C@H]3C[C@@H]12	inactive	inactive	inactive	inactive	inactive	inactive	inactive	inactive	–	inactive	inactive	inactive	inactive	inactive	–	inactive	inactive	–	–
